Each structure is given as a SMILES string. Where “and” joins values, the source holds several entries; their conditions need not be identical. Equal entries are not always repeated. The campaign covered roughly 390,000 compounds. About 150 (0.038%) were called active. Entries that show only a call come without a potency. About 3% were inconclusive and are not listed. Calls come from the whole dose curve; as a rule, active = well fitted inhibition curve with a large enough effect; inconclusive = small, poorly fitted or top-dose-only effect; inactive = no such curve, though single readings can be large or run the other way. Only a selection was taken, and actives are over-represented in it overall. More than one record can exist for a structure, and the calls need not agree.
Potency is the fitted concentration of half-maximal effect.

The target of the assay is Regulator of G-protein signaling 4 (Homo sapiens) (UniProt P49798). The assay is described as follows: Inhibitors of Regulator of G Protein Signaling (RGS) 4: qHTS. Note: nearly all actives have a fitted effect of over 75% in size. Conditions: Transcreener GDP fluorescence polarization, RGS4-accelerated GTP hydrolysis; series mostly up to 56.9 µM. From the text: G-protein-coupled receptors (GPCRs) are well-established targets for drug discovery and development. Members of the "regulator of G-protein signaling" (RGS)-protein superfamily have recently emerged as critical modulators of specific GPCR signaling pathways. […] Combining specific RGS domain inhibitors with existing GPCR agonists should potentiate cellular responses and could also increase the specificity of action of existing therapeutics. Small molecule modulators of RGS domain activity should also have clinical utility in inhibiting or potentiating the actions of endogenous GPCR agonists. In particular, the diversity of RGS proteins with highly localized and dynamically regulated distributions in the human brain makes this family of proteins attractive targets for pharmacotherapy of central nervous system (CNS) disorders such as Parkinson's disease, schizophrenia, and anxiety.
Chain of Regulator of G-protein signaling 4 (Homo sapiens) (P49798 whole entry, looked up, the tested form may be a part): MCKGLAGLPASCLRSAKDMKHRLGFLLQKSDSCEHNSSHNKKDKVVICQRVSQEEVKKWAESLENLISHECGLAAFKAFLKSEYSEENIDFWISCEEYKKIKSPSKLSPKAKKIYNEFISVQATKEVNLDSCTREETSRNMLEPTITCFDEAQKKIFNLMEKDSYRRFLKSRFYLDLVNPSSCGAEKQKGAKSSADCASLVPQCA
This assay was used to screen the NIH Molecular Libraries Small Molecule Repository (MLSMR) in order to identify a small molecule that inhibits RGS4.
NIH Chemical Genomics Center [NCGC]
NIH Molecular Libraries Probe Centers Network [MLPCN]
Assay Submitter (PI): David Siderovski, University of North Carolina Chapel Hill (School of Medicine)
Two microliters of 500nM (2x working concentration) is dispensed into black medium-binding solid-bottom Kalypsys plates. Then with the Kalypsys pintool 23nl of control and compounds are transferred; the control compound is […] CCG-4986 (working concentration). […] An initial fluorescent polarization read (620 nm/688 nm) is performed on the Envision before the plate is incubated for 90 minutes at 30 deg C at a relative humidity of 80%. The plate is once more centrifuged at 1000 RPM for 15 seconds and another Envision fluorescent polarization (620 nm/688 nm) read is carried out.
For orientation: qHTS replaces the single test concentration by a dilution series.
As for `CC(=O)c1c(O)c(C)c(O)c(Cc2c(O)c3c(c(C(=O)/C=C/c4ccccc4)c2O)OC(C)(C)C=C3)c1O`, the Potency result is “inactive and 10.6 µM (active)”.

In the case of `CC(=O)OC1C([N+]2(C)CCCCC2)C[C@H]2C3CC[C@H]4C[C@H](OC(C)=O)C([N+]5(C)CCCCC5)CC4(C)C3CCC12C` (stereo partly drawn), the Potency entry is “inactive”.

Regarding `CCCN(C/C=C/I)C1CCc2ccc(O)cc2C1` (stereo not drawn), the Potency entry is “inactive”.

For the origin of these results see PubChem BioAssay AID504845 (National Center for Advancing Translational Sciences (NCATS), 2011).
